About 70 (0.4%) of roughly 16,000 compounds were called active. No stated cut-off is given here; in the data, active means inhibition above about 75%; inactive means the rest. The full list was thinned out, with actives kept by preference.

The source of these data is PubChem BioAssay AID1823 (The Scripps Research Institute Molecular Screening Center, 2009).

A short description of the experiment: counter-screen for Nox1 inhibitors: inhibitors of luminol chemiluminescence (AID 1823). The following applies: HRP/luminol/H2O2 chemiluminescence counterscreen; at 6.7 µM; active compounds read high. (Counterscreens check selectivity or assay interference.)
As to `N#C/C=C/c1ccc(C(F)(F)F)cc1[N+](=O)[O-]`, the inhibition is 1.6% (inactive).

Regarding `O=C(Nc1ccc(C(F)(F)F)cn1)c1ccc(Oc2cc(Cl)cc(Cl)c2)o1`, the inhibition was 0.64% (inactive).

As to `Cc1ccccc1NC(=O)NCc1ccco1`, the inhibition was -0.91% (inactive).

For the compound `O=C(CN1CCOCC1)NNC(=O)c1cccs1`, the inhibition is 3.1% (inactive).

Turning to `O=[N+]([O-])c1ccc2c(c1)CCN2S(=O)(=O)c1ccccc1`, the inhibition is -4.92% (inactive).

`COc1cccc(NC(=S)NNC(=S)NC2CC3CCC2C3)c1` (centres undefined): the inhibition was 5.57% (inactive).

Regarding `Cc1cc(C)nc(N/C=C(\C#N)S(=O)(=O)c2ccc(Cl)cc2)n1`, the inhibition is 2.84% (inactive).

Consider `CN(C(=O)Nc1ccc(Cl)cc1)n1cnc2ccccc2c1=O`, for which the inhibition is -2.37% (inactive).

As for `CCSC(=O)NCc1ccccc1`, the inhibition is -0.89% (inactive).

Regarding `CCOC(=O)C1=C(C)NC(C)=C(C(=O)OCC)C1c1ccccn1`, the inhibition was 0.07% (inactive).

In the case of `N#Cc1sccc1Br`, the inhibition was 0.55% (inactive).

Take `O=C1Nc2ccccc2C12NNC(=S)NN2`: the inhibition is 7.82% (inactive).

On to `O=c1[nH]cc(Br)c(=O)[nH]1`, for which the inhibition was -0.43% (inactive).

For `CCOC(=O)c1cc(C)n(-c2cccc([N+](=O)[O-])c2)c1-c1ccccc1`, the inhibition is 1.22% (inactive).

As for `O=C1c2ccccc2C(=O)N1CCCN1CCN(Cc2c(F)cccc2Cl)CC1`, the inhibition is -3.51% (inactive).

As to `Cc1ccc(SCC(=O)Nc2ccc(F)cc2F)cc1`, the inhibition is -8.4% (inactive).

Regarding `CCCCCCNC(=O)NCCCCCC`, the inhibition is -3.83% (inactive).

On to `O=C(Nc1ccc(I)cc1Cl)C(=S)NCc1cccs1`, for which the inhibition was -1.16% (inactive).

With `N/C(=N\OC(=O)c1cccc(Cl)c1)c1ccc2nonc2c1`, the inhibition was -0.67% (inactive).

On to `Cc1ccc(S(=O)(=O)NNC(=O)c2ccccc2N)cc1`, for which the inhibition is 37.9% (inactive).

Consider `Cc1oc(-c2ccc(Cl)cc2)cc1C(=O)N1CCOCC1`, for which the inhibition is -4.96% (inactive).

Regarding `CC1(C)CCc2cc(-c3ccnc(SCC(=O)c4ccccc4)n3)ccc2O1`, the inhibition was -4.62% (inactive).

For the compound `c1ccc2c(c1)NC(C1Nc3ccccc3O1)O2` (centres undefined), the inhibition is 8.91% (inactive).

As to `CNC(=O)c1ccccc1Sc1ccccc1C(=O)NC`, the inhibition is -0.03% (inactive).

`CCOC(=O)NC(=O)/C(=C/NCc1cccs1)C(=O)OCC`: the inhibition is 1.42% (inactive).

Turning to `COC(=O)CCN1CCc2cc(N=Nc3ccc(C(F)(F)F)cc3)ccc21`, the inhibition was 17.7% (inactive).

Turning to `O=C(NCCO)NCCSc1ccc(F)cc1`, the inhibition is -2.48% (inactive).

As to `N#Cc1ccc(-c2csc(COc3ccccc3Cl)n2)cc1`, the inhibition is -1.21% (inactive).

Take `COCCCN/C(SCc1c(F)cccc1Cl)=C(\C#N)C(N)=O`: the inhibition is 1.37% (inactive).

Regarding `NS(=O)(=O)c1ccc(Oc2c(Cl)cccc2[N+](=O)[O-])cc1`, the inhibition was -4.5% (inactive).

For the compound `O=C1COCC(=O)N1c1ccc2c(c1)OCO2`, the inhibition was -6.14% (inactive).

On to `Cn1cc(C(=O)c2ccc(Cl)cc2)cc1/C=C(\C#N)S(=O)(=O)c1ccc(C(F)(F)F)cn1`, for which the inhibition was 2.9% (inactive).

With `CSc1sc(C(=O)NC2CC2)c(-c2ccc(Cl)cc2)c1C#N`, the inhibition was 2.76% (inactive).

Consider `O=C(Nc1ccc(F)cc1OC(F)(F)F)N1CCC(O)CC1`, for which the inhibition is -1.8% (inactive).

On to `Cc1ccc(S(C)(=O)=NC(=O)NS(=O)(=O)Oc2ccc(Cl)cc2Cl)cc1` (centres undefined), for which the inhibition was 2.88% (inactive).

On to `CC(C)CC(F)Cc1cnc(=O)[nH]c1` (centres undefined), for which the inhibition is -1.51% (inactive).

For `COc1cccc(C(=O)c2sc3nsc(SCc4ccc(F)cc4)c3c2N)c1`, the inhibition was 9.11% (inactive).

Turning to `N#Cc1c(C2CCCCC2)[nH]c(=S)[nH]c1=O`, the inhibition was 11.2% (inactive).

On to `COc1ccccc1NC(=O)c1ccc(C#Cc2ccccc2)o1`, for which the inhibition was 0.37% (inactive).

Consider `Cn1c(=O)c(C#N)cn(-c2ccccc2)c1=O`, for which the inhibition was -4.85% (inactive).

Consider `NC(=O)c1sccc1Br`, for which the inhibition was -1.3% (inactive).

For `N#C/C(=C\c1ccsc1Sc1ccc(Cl)cc1)S(=O)(=O)c1ccc(Cl)cc1`, the inhibition is 2.56% (inactive).

Turning to `COc1cc(CC/C(C)=N/O)ccc1O`, the inhibition is 2.62% (inactive).

As to `c1ccc2sc(-c3csc(-c4ccc5c(c4)OCCO5)n3)nc2c1`, the inhibition is 3.06% (inactive).

With `COc1ccc(Cc2nc(C(C)(C)C)cs2)cc1`, the inhibition is -2.22% (inactive).

With `N#CNC(N)=Nc1cc(Cl)ccc1Cl`, the inhibition is -0.88% (inactive).

Consider `O=C(O)CC(CC(=O)N1CCOCC1)c1ccccc1` (centres undefined), for which the inhibition is -4.82% (inactive).

In the case of `C/C(=N\O)C(C)(C)Nc1ccc(C(C)(C)C)cc1`, the inhibition was -0.65% (inactive).

As to `CCCS(=O)(=O)c1csc(C(=O)OC)c1N/N=C/c1cccs1`, the inhibition was 1.56% (inactive).

In the case of `COc1ccc(Cc2nnc(SC)[nH]c2=O)cc1`, the inhibition was 1.75% (inactive).

Regarding `Cc1cc(C2=CSC3=NCCN23)ccc1Cl`, the inhibition is 36.3% (inactive).

On to `Cc1c(S(=O)(=O)c2ccc(Cl)cc2)csc1C(=O)Nc1ccc2c(c1)OCCO2`, for which the inhibition is 0.51% (inactive).

As to `CCOC(=O)c1c[nH]n2c(=O)c3c(nc12)CCC3`, the inhibition was 0.29% (inactive).

As to `N/C(Cc1cccs1)=N\OC(=O)c1ccccc1`, the inhibition is -0.54% (inactive).

Take `O=C(O)CC1(CC(=O)Nc2ccc(N3CCCCC3)cc2)CCCCC1`: the inhibition was -6.38% (inactive).

For `CSc1n[nH]c(=O)n1-c1cccc(C(F)(F)F)c1`, the inhibition is 1.69% (inactive).

As to `O=C(c1cc(-c2cccs2)on1)N1CCCCC1`, the inhibition was 3.17% (inactive).

Regarding `O=C(/C=C/c1cccc2ccccc12)N1CCCCC1`, the inhibition is 2.1% (inactive).

As for `OCCNC(=S)Nc1ccccc1-c1ccccc1`, the inhibition was 0.57% (inactive).

For `Cc1noc(C)c1S(=O)(=O)N1CCN(C2c3ccccc3-c3ccccc32)CC1`, the inhibition was 0.21% (inactive).

Regarding `O=C(c1ccc(Oc2ccc(Cl)cc2)c([N+](=O)[O-])c1)N1CCCC1`, the inhibition was 2.31% (inactive).

Turning to `CC(=O)NC(Cc1c[nH]c2ccccc12)C(=O)O` (centres undefined), the inhibition was -1.35% (inactive).

For `CCOC(=O)c1c(NC(=S)Nc2ccccc2)sc2c1CCN(C)C2`, the inhibition was 0.9% (inactive).

As for `CCOC(=O)c1cc(CC)sc1NC(=O)c1cccc(C(F)(F)F)c1`, the inhibition was -4.21% (inactive).

Regarding `COc1ccc(OC(=O)/C=C/c2sc3ccccc3c2C)cc1`, the inhibition is -0.97% (inactive).

Regarding `O=C(NCc1csc(-c2cccs2)n1)Nc1ccccc1-c1ccccc1`, the inhibition was 0.51% (inactive).

With `O=S(=O)(c1ccccc1)c1cc(C(F)(F)F)cc(C(F)(F)F)c1`, the inhibition is -1.49% (inactive).

As to `O=[N+]([O-])c1ccc(-c2ccc(I)cc2)cc1`, the inhibition is -6.68% (inactive).

Take `CC(C)N(C(=O)c1ccc(-c2ccccc2F)cc1)C(C)C`: the inhibition is -5.07% (inactive).

Take `COc1ccc(/C(C)=N/Nc2c([N+](=O)[O-])cc(C(F)(F)F)cc2[N+](=O)[O-])cc1CC#N`: the inhibition was -5.96% (inactive).

For the compound `CCCCN1Cc2c(nc3cc(-c4ccccc4)[nH]n3c2=O)C1=O`, the inhibition was 5.15% (inactive).

Consider `CCOC(=O)C(O)(NC(=O)Nc1ccccc1)C(F)(F)F` (centres undefined), for which the inhibition was -5.95% (inactive).

As for `O=C1C(Cl)=C(Oc2cc(Cl)c(Cl)cc2Cl)C(=O)c2ccccc21`, the inhibition was 0.81% (inactive).

Consider `Cn1ncc(Br)c1NC(=O)C(C)(C)C`, for which the inhibition was 4.37% (inactive).

With `O=[N+]([O-])c1ccc(C2CC2(Br)Br)cc1` (centres undefined), the inhibition is 0.05% (inactive).

Turning to `CCOC(=O)O/N=C(\N)c1ccc(Cl)cc1`, the inhibition is -3.37% (inactive).

Consider `O=C(CCSc1nc2ccccc2o1)N1CCc2cc([N+](=O)[O-])ccc21`, for which the inhibition was -3.32% (inactive).

`CC(C)NC(=O)NNc1c(Cl)cncc1Cl`: the inhibition was -1.24% (inactive).

In the case of `CCCCc1c(O)cc(-c2ccccc2)n(Cc2ccccc2)c1=O`, the inhibition is 7.84% (inactive).

Take `COC(=O)c1cnc(N2CCCN(C(=O)C3COc4ccccc4O3)CC2)nc1C(F)(F)F` (centres undefined): the inhibition was 1.21% (inactive).

Consider `CN(C)c1cc(-c2cc(Cl)sc2Cl)oc(=O)c1Cl`, for which the inhibition was -5.79% (inactive).

Consider `CCCN(CCC)S(=O)(=O)c1ccc(C(=O)Oc2c(C)cccc2OC)cc1`, for which the inhibition is -5.62% (inactive).

As for `Cc1nn(C)c(C)c1Sc1nccc(-c2cccnc2)n1`, the inhibition was -8.26% (inactive).

Consider `NS(=O)(=O)c1cccc(NC(=O)c2ccccc2)c1`, for which the inhibition is -5.88% (inactive).

With `COc1ccc(C2CC(c3cccs3)=Nc3ccccc3S2)c(Cl)c1OC` (centres undefined), the inhibition was -0.88% (inactive).

For the compound `CC(C)c1ccc(N2C(=O)/C(=C\c3ccc(-c4ccc([N+](=O)[O-])cc4)o3)SC2=S)cc1`, the inhibition was 2.47% (inactive).

With `CSc1sc(C(N)=O)cc1C#N`, the inhibition is -6.88% (inactive).

As to `O=C(Nc1ccc2c(c1)OCCO2)c1cnccn1`, the inhibition was 1.1% (inactive).

Regarding `COc1ccc2c(OC(C)=O)coc2c1`, the inhibition is -1.52% (inactive).

For the compound `Cc1onc(-c2ccccc2Cl)c1NC(=O)N1c2ccc(F)cc2CCC1C` (centres undefined), the inhibition is 8.92% (inactive).

Turning to `O=C(c1ccc(F)cc1)C1CCN(Cc2cn[nH]c2-c2ccccc2)CC1`, the inhibition is 0.3% (inactive).

`O=C(O)CCc1cccnc1`: the inhibition is -4.95% (inactive).

Turning to `O=C(NCc1cccnc1)c1cnc2ccccc2n1`, the inhibition is -0.07% (inactive).

Consider `CNC(=S)NNC(=O)c1cc(C)on1`, for which the inhibition was 11% (inactive).

Regarding `CC(=O)Nc1ccc(NC(=O)c2cc(C)ccc2[N+](=O)[O-])c(C)c1`, the inhibition is 0.85% (inactive).

As for `CC(CC(=O)O)Oc1ccc(Cl)cc1[N+](=O)[O-]` (centres undefined), the inhibition is 0.37% (inactive).

Turning to `CS(=O)(=O)Nc1ccc(/C(N)=N/OC(=O)c2cccs2)cc1`, the inhibition is 2.83% (inactive).

Take `CNC(=O)NNC(=O)Cn1nnc(N2CCCCC2)n1`: the inhibition is 14.1% (inactive).

Turning to `COc1cccc2c1c(NS(=O)(=O)c1cn(C)cn1)nn2C`, the inhibition was -21.4% (inactive).

On to `CSC(C)C(=O)/C=C/N(C)C` (centres undefined), for which the inhibition is -4.32% (inactive).

As for `FC(F)(F)c1ccc(-n2cn[nH]c2=S)cc1`, the inhibition is 53.1% (inactive).

Take `O=C(O)CC(CC(=O)Oc1ccccc1N1CCCCC1)c1ccccc1` (centres undefined): the inhibition is -1.25% (inactive).

As to `COc1cc(OC)nc(S(C)(=O)=O)n1`, the inhibition was -4.97% (inactive).

In the case of `Nc1nc(C23CC4CC(CC(C4)C2)C3)cs1`, the inhibition is -1.09% (inactive).

One may read the inhibition as the drop in the measured response relative to a control, in per cent.
